This is an account of results in PubChem BioAssay.

Molecules are shown by their SMILES. The source made the active and inactive calls. Unless noted, how the calls were made is not given here.

Assay [1] is described as follows: compounds binding Alexa647 anti-His antibody – biochemical, small-molecule microarray, 635 nm fluorescence, artefact control for SMM control protein annotation, primary screen (AID 1128).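 Further: score merges feature fluorescence with signal-to-noise for each printed compound spot.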 The settings on record: higher = more signal.
Assay [2] concerns Human papillomavirus type 1a E7 protein (residues 1-88). Kind of assay: HPV1a E7 small-molecule binders, primary screen, biochemical, small-molecule microarray, residues 1-88, 635 nm (AID 1129). The settings on record: small-molecule microarray binding, fluorescence 635 nm; higher = more signal.
Assay [3] concerns the target Focal adhesion kinase 1 (Homo sapiens) (UniProt Q05397). Kind of assay: PTK2 protein binding on printed compound slides – biochemical, small-molecule microarray, 635/667 nm fluorescence, BSA, DTT, primary screen (AID 1130).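 Further: composite of spot emission at 667 nm and signal to noise over triplicate slides.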 The settings on record: 635 nm fluorescence, higher = more signal.
The subject of assay [4] is Fibrinogen (Alexa647-labelled). The assay can be described thus: Alexa647-fibrinogen binding to printed small molecules – biochemical, small-molecule microarray, 635/667 nm fluorescence, artefact control for SMM control-protein annotation, profiling panel (AID 1131).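 Further: z-score merges 667 nm fluorescence with per-spot signal-to-noise over triplicate slides.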 Conditions: fibrinogen-A647 binding fluorescence, higher = more signal.
Assay [5] addresses Follistatin (Homo sapiens) (UniProt P19883). Kind of assay: FST protein binding to printed compounds – biochemical, small-molecule microarray, 635/667 nm fluorescence, primary screen (AID 1132). The settings on record: 635 nm fluorescence, higher = more signal.
The target in assay [6] is Fibroblast growth factor 2 (Homo sapiens) (UniProt P09038). Kind of assay: basic fibroblast growth factor binding to printed compounds – biochemical, small-molecule microarray, 635/667 nm fluorescence, primary screen (AID 1133). The settings on record: FGF2, fluorescence 635/667, higher = more signal.
Chain of Fibroblast growth factor 2 (Homo sapiens) (P09038 whole entry, looked up): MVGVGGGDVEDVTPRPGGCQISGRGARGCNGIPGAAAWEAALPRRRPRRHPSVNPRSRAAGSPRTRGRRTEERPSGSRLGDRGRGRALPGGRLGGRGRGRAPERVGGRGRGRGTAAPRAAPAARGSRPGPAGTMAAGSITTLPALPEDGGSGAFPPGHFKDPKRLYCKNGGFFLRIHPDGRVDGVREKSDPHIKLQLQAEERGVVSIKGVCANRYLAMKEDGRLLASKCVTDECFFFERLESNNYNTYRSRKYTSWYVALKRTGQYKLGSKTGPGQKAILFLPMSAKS
A short description of assay [7]: JC-1 mitochondrial potential readout, lung cancer cells – cell-based, A549, JC-1 fluorescence, basal, 24 h, 100 nL, profiling panel (AID 1138).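 Further: A549 lung adenocarcinoma cells under basal conditions with no added stimulus; test concentration not given here.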 The settings on record: higher = more signal.
The subject of assay [8] is Lefty1. The assay can be described thus: Lefty1 protein binding to printed compounds – biochemical, small-molecule microarray, 635/667 nm fluorescence, primary screen (AID 1139). The settings on record: fluorescence 635/667, higher = more signal.
Assay [9] deals with wheat germ agglutinin (Triticum aestivum), Alexa647-labelled. The assay can be described thus: Alexa647-WGA lectin binding to printed small molecules – biochemical, small-molecule microarray, 635/667 nm fluorescence, artefact control for SMM control-protein annotation, profiling panel (AID 1140).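 Further: score merges 667 nm feature emission with signal to noise over triplicate slides.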 The settings on record: WGA-A647 binding, 635 nm fluorescence, higher = more signal.

In assay [10] the target is Luciferin 4-monooxygenase (Photinus pyralis) (UniProt P08659). Kind of assay: inhibition of purified Photinus pyralis luciferase – biochemical, luminescence, purified enzyme, 2006 set, primary screen (AID 1141).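 Further: cell-free assay with purified firefly luciferase at 100 ng per well in PBS; test concentration not given here.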 Conditions: purified firefly luciferase, SteadyGlo luminescence, 30 min; higher = more signal, called active from +8 up or from −8 down.
Chain of Luciferin 4-monooxygenase (Photinus pyralis) (P08659 whole entry, looked up): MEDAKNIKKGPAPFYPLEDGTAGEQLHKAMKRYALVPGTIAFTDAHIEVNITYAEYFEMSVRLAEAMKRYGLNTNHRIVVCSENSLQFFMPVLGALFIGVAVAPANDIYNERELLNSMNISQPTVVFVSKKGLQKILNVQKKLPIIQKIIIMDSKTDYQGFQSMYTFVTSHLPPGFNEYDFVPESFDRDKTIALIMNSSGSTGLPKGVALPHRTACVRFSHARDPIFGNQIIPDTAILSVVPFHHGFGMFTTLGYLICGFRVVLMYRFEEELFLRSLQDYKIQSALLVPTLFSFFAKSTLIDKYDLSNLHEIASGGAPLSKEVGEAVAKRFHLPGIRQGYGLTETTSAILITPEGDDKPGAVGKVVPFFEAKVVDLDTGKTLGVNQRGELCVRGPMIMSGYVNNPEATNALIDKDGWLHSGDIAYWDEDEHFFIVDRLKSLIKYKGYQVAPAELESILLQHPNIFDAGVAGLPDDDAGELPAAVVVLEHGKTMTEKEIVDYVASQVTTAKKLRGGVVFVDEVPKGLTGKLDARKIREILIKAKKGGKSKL
Assay [11] concerns Wnt5a (protein binding on small-molecule microarray). The assay can be described thus: small molecules binding Wnt5a protein – biophysical, small-molecule microarray, 635/667 nm fluorescence, primary screen (AID 1142).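 Further: fluorescence read at 667 nm with signal to noise per printed feature.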 Conditions: 635 nm fluorescence, higher = more signal.
Assay [12] in a line: ATP-based viability of Huh7 replicon cells – cell-based, CellTiter-Glo luminescence, basal, 48 h, cytotoxicity control for HCV replication inhibitor project, primary screen (AID 1143).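 Further: Huh7 hepatoma cells carrying a hepatitis C replication reporter with no stimulus; test concentration not given here.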 Conditions: higher = more signal, called active from +8 up or from −8 down.
The nature of assay [13]: Pseudomonas biofilm growth suppression – PAO1 strain, BacTiter-Glo luminescence, LB-PBS, primary screen (AID 1144). The settings on record: P. aeruginosa PAO1 biofilm, 12 h, higher = more signal.
Assay [14] can be described thus: basal CRE-LacZ reporter activity in PC12 – cell-based, unstimulated, primary screen (AID 1145). The settings on record: no forskolin, luminescence, 4.5 h, higher = more signal, called active from +8 up or from −8 down.
Assay [15] is described as follows: forskolin-driven CRE-LacZ activity in PC12 – cell-based, CRE-LacZ reporter, forskolin-stimulated, primary screen (AID 1146).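 Further: PC12 cells with 6xCRE LacZ reporter stimulated by forskolin 10 µM; beta-galactosidase reporter signal reflecting CREB driven transcription.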 The settings on record: luminescence, 4.5 h, higher = more signal, called active from +8 up or from −8 down.
The target of assay [16] is Streptavidin (Streptomyces avidinii) (UniProt P22629). The assay can be described thus: compounds binding control protein streptavidin – biophysical, small-molecule microarray, 635/667 nm fluorescence, artefact control for SMM compound annotation, primary screen (AID 1147).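 Further: signal reflects streptavidin binding to arrayed compounds as a control protein.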 Conditions: higher = more signal.
Chain of Streptavidin (Streptomyces avidinii) (P22629 whole entry, looked up): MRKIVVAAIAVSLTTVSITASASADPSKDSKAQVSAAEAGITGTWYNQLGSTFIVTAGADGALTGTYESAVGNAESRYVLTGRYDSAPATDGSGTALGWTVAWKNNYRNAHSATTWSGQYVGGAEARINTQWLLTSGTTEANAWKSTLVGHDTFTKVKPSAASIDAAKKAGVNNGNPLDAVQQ
The nature of assay [17]: probe aInhba binding on compound microarray – biochemical, small-molecule microarray, 635/667 nm fluorescence, primary screen (AID 1148).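 Further: score merges 667nm spot fluorescence with signal-to-noise for antibody binding to printed compounds.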 The settings on record: higher = more signal.
The target in assay [18] is Torsin-1A (Homo sapiens) (UniProt O14656). The assay can be described thus: TOR1A wild-type binding on microarray – cell lysate, small-molecule microarray, lysate, 635/667 nm, primary screen (AID 1149). The settings on record: COS7 hTOR1A-WT lysate, 635 nm fluorescence, higher = more signal.
Chain of Torsin-1A (Homo sapiens) (O14656 whole entry, looked up): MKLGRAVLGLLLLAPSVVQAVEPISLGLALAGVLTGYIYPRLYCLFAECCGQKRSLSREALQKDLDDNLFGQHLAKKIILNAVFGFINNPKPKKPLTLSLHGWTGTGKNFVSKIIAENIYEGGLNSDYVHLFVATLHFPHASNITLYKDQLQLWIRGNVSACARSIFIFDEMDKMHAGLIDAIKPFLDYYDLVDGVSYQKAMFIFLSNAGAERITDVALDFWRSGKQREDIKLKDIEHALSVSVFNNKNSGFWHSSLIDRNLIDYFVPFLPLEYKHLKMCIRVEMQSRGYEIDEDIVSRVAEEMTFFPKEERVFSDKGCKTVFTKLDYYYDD
The target is the same in assay [19]. Kind of assay: torsin A mutant lysate binding on microarrays – cell lysate, small-molecule microarray, COS7 lysate, 635/667 nm fluorescence, primary screen (AID 1150).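 Further: score pools 667 nm emission and signal to noise measuring lysate protein binding.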 Conditions: COS7 hTOR1A mutant lysate, 635 nm fluorescence, higher = more signal.
Assay [20] relates to Sonic hedgehog protein (Shh). The assay can be described thus: Sonic hedgehog microarray binding compounds – biochemical, small-molecule microarray, 635/667 nm fluorescence, primary screen (AID 1151).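 Further: Shh protein binding to compounds spotted on small-molecule microarray slides; score combines spot fluorescence intensity with signal-to-noise across triplicate slides.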 Conditions: 635 nm fluorescence, higher = more signal.

Chain of Follistatin (Homo sapiens) (P19883 whole entry, looked up): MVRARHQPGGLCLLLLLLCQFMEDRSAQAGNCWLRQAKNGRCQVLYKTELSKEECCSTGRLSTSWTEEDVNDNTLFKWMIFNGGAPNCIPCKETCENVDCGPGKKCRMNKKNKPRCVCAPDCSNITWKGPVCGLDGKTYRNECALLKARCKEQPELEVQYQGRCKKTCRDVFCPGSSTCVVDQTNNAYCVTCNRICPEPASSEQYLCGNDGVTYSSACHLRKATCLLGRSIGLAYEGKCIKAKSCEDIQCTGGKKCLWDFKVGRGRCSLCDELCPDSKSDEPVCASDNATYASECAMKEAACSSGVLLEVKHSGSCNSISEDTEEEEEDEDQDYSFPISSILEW
Chain of Focal adhesion kinase 1 (Homo sapiens) (Q05397 whole entry, looked up): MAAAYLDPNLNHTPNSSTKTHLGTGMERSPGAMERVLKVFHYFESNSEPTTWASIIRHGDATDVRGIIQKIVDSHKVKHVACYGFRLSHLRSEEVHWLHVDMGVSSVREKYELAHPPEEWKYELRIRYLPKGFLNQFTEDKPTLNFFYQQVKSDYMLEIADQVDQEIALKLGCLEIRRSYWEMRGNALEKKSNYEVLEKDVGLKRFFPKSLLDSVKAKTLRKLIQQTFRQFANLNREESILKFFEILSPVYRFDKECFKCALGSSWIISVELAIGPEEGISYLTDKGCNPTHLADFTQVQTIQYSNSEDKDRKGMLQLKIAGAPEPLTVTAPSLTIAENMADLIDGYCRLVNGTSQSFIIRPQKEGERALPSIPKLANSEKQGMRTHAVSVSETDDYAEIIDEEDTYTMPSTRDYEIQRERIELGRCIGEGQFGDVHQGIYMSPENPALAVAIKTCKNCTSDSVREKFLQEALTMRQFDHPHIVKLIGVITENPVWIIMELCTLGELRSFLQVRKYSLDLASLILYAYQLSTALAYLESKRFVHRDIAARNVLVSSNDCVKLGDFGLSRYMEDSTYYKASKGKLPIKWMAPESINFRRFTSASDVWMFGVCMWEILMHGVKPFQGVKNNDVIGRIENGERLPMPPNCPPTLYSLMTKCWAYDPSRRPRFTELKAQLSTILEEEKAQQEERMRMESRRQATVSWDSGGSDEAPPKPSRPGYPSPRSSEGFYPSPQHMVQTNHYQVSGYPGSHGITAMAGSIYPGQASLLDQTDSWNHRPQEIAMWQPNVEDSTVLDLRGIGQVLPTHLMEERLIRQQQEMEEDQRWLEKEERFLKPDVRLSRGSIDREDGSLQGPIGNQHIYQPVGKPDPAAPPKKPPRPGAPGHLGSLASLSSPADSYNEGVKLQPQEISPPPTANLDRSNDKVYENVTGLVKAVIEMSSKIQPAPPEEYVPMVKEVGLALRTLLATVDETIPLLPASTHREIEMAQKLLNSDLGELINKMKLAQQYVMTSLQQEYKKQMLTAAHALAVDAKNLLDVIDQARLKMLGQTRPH

As for `CC(C)N1CC=CC23O[C@@H]4/C=C\CCCOC(=O)C4[C@H]2C(=O)N(CCCCCCO)[C@@H]3C1=O` (stereo not given in full), the composite z-score is 1.3 in assay [1]; -0.808 in assay [2]; 0.0835 in assay [3]; -1.38 in assay [4]; -1.04 in assay [5]; -1.2 in assay [6]. Further, the composite z-score in [8] was -0.934; in assay [9], -0.724; in [11], -0.0379; in assay [16], -1.13; in assay [17] it was -0.205; in assay [18], -0.14. The composite z-score in assay [19] was 0.55; in assay [20], -0.0836. Besides, the z-score was 1.49 in assay [7]; -1.88 (inactive) in assay [10]; 0.0722 (inactive) in [12]; -0.0303 (inactive) in [13]; -0.48 (inactive) in assay [14]; -1.02 (inactive) in [15].

Turning to `COc1cc2c(cc1OC)CN(C(=O)[C@@H]1[C@H]3C(=O)O[C@H](c4ccccc4)[C@H](c4ccccc4)N3[C@H](c3ccc(O)cc3)[C@@]13C(=O)Nc1ccc(C#CCCO)cc13)CC2`, the composite z-score came to 0.388 in assay [1]; 0.989 in [2]; 0.584 in assay [3]; 0.876 in assay [4]; 1.11 in assay [5]; 1.24 in [6]. The composite z-score in assay [8] was 0.945; in [9], 0.7; in assay [11], 0.527; in assay [16], 0.819; in assay [17] it was -0.0493; in assay [18], -0.0185. The composite z-score in assay [19] was determined as 0.45; in [20], 0.655. The z-score in assay [7] is -1.2; in assay [10], 0.372 (inactive); in assay [12] it was 0.082 (inactive); in assay [13], -0.403 (inactive); in assay [14] it was -0.878 (inactive); in [15], -0.231 (inactive).

Take `COC(=O)C1=CC(CCCO)=CC(c2ccc(CN3CCCC3)cc2)N(Cc2cc3c(cc2Br)OCO3)C=C1C(=O)OC` (stereo not given): the composite z-score in assay [1] turned out to be 0.676; in [2] it was 1.22; in [3], 0.473; in [4], 1.02; in [5] it was 1.2; in [6], 0.918. Further, the composite z-score in assay [8] is 0.514; in assay [9] it was 1; in [11] it was 0.804; in assay [16], 1.98; in [17] it was 0.36; in assay [18] it was 0.0851. Further, the composite z-score in [19] is 2.59; in [20], -0.249. Moreover, the z-score was 0.0526 in assay [7]; 0.197 (inactive) in assay [10]; -0.0928 (inactive) in assay [12]; -0.44 (inactive) in assay [13]; 0.0118 (inactive) in assay [14]; -0.602 (inactive) in [15].

As to `CC(C)c1ccc(NN2C(C(O)Cc3ccccc3)C=CC3C(=O)N(c4ccccc4)C(=O)C32)cc1` (stereo not given), the composite z-score in [1] was 0.829; in assay [2], 1.11; in [3], 1.16; in [4], 0.958; in assay [5], 1.28; in assay [6], -0.0551. Moreover, the composite z-score in [8] was 0.441; in assay [9], 0.797; in assay [11] it was 0.204; in assay [16], 1.87; in assay [17], -0.152; in assay [18], 0.14. Further, the composite z-score in [19] is 0.815; in [20], -0.154. For the same compound, the z-score is -1.24 in assay [7]; -0.959 (inactive) in assay [10]; -0.695 (inactive) in [12]; -0.221 (inactive) in assay [13]; 0.243 (inactive) in assay [14]; 2.48 (inactive) in assay [15].

As for `CCOC(=O)C[C@H]1[C@H](OC(=O)c2ccc(-c3ccccc3)cc2)[C@@H](NC(=O)CC(C)C)c2cc(OCCCO)ccc2N1C(=O)c1ccccc1`, the composite z-score in assay [1] was found to be 0.281; in assay [2], 0.453; in [3], 0.513; in assay [4], 0.252; in [5], 0.249; in assay [6], 0.376. Also, the composite z-score in assay [8] was 0.369; in assay [9], 0.0794; in assay [11], 0.121; in assay [16], 0.216; in [17], -0.0963; in assay [18], -0.477. For the same compound, the composite z-score in assay [19] came out at 0.289; in [20] it was 1.03. The z-score in [7] was 1.23; in [10], -0.228 (inactive); in assay [12], -0.092 (inactive); in assay [13], 0.0804 (inactive); in [14] it was 0.469 (inactive); in [15] it was -0.375 (inactive).
